# Results filed as inconclusive are left out. Activity calls are given as the source filed them. Rule for the calls: active = hit-call score of the fitted dose curve at least 0.9, where 1 is the maximum; inconclusive = response in the unintended direction; inactive = score below 0.9.
# How the values were obtained:
# [1] = target: human Janus Kinase 2 (Jak2), JAK2 (gene 3717) (UniProt O60674); assay: NVS_ENZ_hJak2: NovaScreen (NVS) Enzymatic Assay for human Janus Kinase 2 (Jak2) (AID 2283169)
# Description: NVS_ENZ_hJak2 is a biochemical, single-readout assay that uses extracted gene-proteins in a cell-free assay. Measurements were taken 1 hour after chemical dosing in a 384-well plate.NVS_ENZ_hJak2 is one of one assay component(s) measured or calculated from the NVS_ENZ_hJak2 assay. It is designed to make measurements of enzyme activity, a form of enzyme reporter, as detected with fluorescence intensity signals by Fluorescence and electrophoretic mobility shift technology.Data from the assay component NVS_ENZ_hJak2 was analyzed into 1 assay endpoint. This assay endpoint, NVS_ENZ_hJak2, was analyzed in the positive analysis fitting direction relative to DMSO as the negative control and baseline of activity. Using a type of enzyme reporter, loss-of-signal activity can be used to understand changes in the enzymatic activity as they relate to the gene JAK2. Furthermore, this assay endpoint can be referred to as a primary readout, because this assay has produced multiple assay endpoints where this one serves a enzymatic activity function. To generalize the intended target to other relatable targets, this assay endpoint is annotated to the kinase intended target family, where the subfamily is non-receptor tyrosine kinase. […]
# [2] = target: human MET Proto-Oncogene, Receptor Tyrosine Kinase (MET), MET (gene 4233) (UniProt P08581); assay: NVS_ENZ_hMet: NovaScreen (NVS) Enzymatic Assay for human MET Proto-Oncogene, Receptor Tyrosine Kinase (MET) (AID 2283180)
# Sequence of human MET Proto-Oncogene, Receptor Tyrosine Kinase (MET), MET (gene 4233) (P08581 whole entry, looked up): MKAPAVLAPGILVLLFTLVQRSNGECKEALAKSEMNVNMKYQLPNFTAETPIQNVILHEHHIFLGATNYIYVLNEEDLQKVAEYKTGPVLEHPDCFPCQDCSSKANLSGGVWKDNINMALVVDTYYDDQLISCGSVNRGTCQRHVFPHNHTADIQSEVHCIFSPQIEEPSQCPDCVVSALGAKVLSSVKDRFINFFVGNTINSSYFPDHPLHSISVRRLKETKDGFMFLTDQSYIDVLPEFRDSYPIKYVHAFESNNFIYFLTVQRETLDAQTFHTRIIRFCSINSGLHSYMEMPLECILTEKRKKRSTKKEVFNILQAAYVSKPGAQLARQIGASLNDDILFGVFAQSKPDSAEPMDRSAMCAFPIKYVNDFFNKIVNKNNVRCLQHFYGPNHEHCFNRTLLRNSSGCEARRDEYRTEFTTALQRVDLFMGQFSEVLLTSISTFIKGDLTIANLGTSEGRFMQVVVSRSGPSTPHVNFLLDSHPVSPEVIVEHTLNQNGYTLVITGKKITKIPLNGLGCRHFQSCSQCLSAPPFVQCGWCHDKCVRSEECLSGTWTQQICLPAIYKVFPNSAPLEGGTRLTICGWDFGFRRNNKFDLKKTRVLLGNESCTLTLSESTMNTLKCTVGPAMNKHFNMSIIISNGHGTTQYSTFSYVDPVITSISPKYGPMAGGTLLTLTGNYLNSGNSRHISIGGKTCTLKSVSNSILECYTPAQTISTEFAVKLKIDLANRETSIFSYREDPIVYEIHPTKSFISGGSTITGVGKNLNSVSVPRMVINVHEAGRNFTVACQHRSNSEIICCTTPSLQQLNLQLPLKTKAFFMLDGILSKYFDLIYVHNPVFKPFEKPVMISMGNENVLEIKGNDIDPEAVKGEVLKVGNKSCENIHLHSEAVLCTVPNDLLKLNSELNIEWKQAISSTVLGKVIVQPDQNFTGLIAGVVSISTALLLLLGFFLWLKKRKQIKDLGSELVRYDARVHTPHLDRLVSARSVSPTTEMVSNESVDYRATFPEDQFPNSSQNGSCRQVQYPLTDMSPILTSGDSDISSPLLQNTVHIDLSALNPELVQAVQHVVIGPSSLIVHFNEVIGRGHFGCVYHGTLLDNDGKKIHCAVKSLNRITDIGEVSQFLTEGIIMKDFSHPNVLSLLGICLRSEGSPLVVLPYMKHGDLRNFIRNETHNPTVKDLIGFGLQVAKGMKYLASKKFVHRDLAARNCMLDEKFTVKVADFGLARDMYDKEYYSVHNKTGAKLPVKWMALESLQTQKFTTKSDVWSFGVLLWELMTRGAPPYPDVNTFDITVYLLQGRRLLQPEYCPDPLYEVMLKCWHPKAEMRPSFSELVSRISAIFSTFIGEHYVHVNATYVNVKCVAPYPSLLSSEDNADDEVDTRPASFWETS
# In short: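 Cell-free MET kinase assay using recombinant protein and fluorescent substrate, with mobility-shift separation; read 1 h after dosing. Primary duplicate at 25 uM; actives in singleton concentration-response to 50 uM maximum. Signal loss versus DMSO.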
# [3] = target: Collagenase 3 (Homo sapiens) (UniProt P45452); assay: NVS_ENZ_hMMP13: NovaScreen (NVS) Enzymatic Assay for human Matrix Metalloproteinase-13 (MMP13) (AID 2283182)
# In short: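 Recombinant MMP13 cleaving fluorescent substrate, cell-free, measured 1 h after dosing. Primary duplicate screen at 25 uM; actives tested in concentration-response up to 50 uM; loss of signal relative to DMSO.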
# [4] = target: human Matrix Metalloproteinase-2 (MMP2), MMP2 (gene 4313) (UniProt P08253); assay: NVS_ENZ_hMMP2: NovaScreen (NVS) Enzymatic Assay for human Matrix Metalloproteinase-2 (MMP2) (AID 2283184)
# Sequence of human Matrix Metalloproteinase-2 (MMP2), MMP2 (gene 4313) (P08253 whole entry, looked up): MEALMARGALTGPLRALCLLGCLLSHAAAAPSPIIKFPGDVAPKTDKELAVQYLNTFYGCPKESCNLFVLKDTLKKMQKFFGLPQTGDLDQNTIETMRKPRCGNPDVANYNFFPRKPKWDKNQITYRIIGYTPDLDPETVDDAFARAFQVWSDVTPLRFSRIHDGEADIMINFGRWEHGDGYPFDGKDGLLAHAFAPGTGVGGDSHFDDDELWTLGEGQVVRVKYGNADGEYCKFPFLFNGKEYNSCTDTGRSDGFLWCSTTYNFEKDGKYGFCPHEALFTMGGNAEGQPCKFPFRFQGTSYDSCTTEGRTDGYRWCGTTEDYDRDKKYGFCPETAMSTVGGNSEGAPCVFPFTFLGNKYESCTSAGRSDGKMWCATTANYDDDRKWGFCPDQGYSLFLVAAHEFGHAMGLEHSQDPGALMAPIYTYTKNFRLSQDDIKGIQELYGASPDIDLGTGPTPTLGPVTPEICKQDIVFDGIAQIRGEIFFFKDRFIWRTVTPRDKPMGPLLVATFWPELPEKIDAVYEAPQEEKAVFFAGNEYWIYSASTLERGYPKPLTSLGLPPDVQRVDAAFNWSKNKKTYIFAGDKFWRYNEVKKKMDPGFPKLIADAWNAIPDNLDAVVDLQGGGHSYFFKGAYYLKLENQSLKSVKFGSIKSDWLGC
# In short: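 Cell-free recombinant MMP2 activity with a fluorescent substrate, read 1 h after dosing. Primary screen in duplicate at 25 uM; actives then run in concentration series; loss of signal fitted versus DMSO.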
# [5] = target: human Matrix Metalloproteinase-3 (MMP3), MMP3 (gene 4314) (UniProt P08254); assay: NVS_ENZ_hMMP3: NovaScreen (NVS) Enzymatic Assay for human Matrix Metalloproteinase-3 (MMP3) (AID 2283185)
# Sequence of human Matrix Metalloproteinase-3 (MMP3), MMP3 (gene 4314) (P08254 whole entry, looked up): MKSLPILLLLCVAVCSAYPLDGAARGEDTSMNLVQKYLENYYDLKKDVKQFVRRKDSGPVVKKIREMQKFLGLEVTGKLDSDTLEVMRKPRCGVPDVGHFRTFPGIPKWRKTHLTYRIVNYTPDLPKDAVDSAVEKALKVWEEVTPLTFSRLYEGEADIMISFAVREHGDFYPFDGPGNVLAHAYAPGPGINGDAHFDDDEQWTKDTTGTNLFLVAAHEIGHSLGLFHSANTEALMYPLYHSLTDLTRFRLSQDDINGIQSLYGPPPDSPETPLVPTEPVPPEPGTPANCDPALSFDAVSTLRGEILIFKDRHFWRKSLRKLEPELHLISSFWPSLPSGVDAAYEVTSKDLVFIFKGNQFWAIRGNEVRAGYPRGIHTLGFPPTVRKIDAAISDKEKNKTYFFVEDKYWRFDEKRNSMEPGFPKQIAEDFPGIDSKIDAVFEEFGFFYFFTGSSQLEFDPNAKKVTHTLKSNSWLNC
# In short: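 Cell-free recombinant human MMP3 activity, fluorescence intensity read 1 h after dosing. Primary screen duplicate at 25 uM, actives retested in concentration series; loss of signal vs DMSO baseline.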
# [6] = target: human Matrix Metalloproteinase-7 (MMP7), MMP7 (gene 4316) (UniProt P09237); assay: NVS_ENZ_hMMP7: NovaScreen (NVS) Enzymatic Assay for human Matrix Metalloproteinase-7 (MMP7) (AID 2283183)
# Sequence of human Matrix Metalloproteinase-7 (MMP7), MMP7 (gene 4316) (P09237 whole entry, looked up): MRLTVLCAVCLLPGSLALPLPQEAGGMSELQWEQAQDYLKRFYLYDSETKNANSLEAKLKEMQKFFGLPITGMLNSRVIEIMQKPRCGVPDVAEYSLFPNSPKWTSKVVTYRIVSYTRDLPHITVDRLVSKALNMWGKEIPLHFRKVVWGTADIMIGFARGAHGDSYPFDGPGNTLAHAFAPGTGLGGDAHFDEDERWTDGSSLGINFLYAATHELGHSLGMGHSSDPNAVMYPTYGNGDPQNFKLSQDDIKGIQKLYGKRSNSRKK
# In short: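 Cell-free fluorescence enzymatic assay read 1 h after compound addition, activity loss analyzed against DMSO. Primary duplicate testing at 25 uM; compounds meeting threshold rerun in singleton concentration-response up to 50 uM.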
# [7] = target: human p21 Activated Kinase 4 (PAK4), PAK4 (gene 10298) (UniProt O96013); assay: NVS_ENZ_hPAK4: NovaScreen (NVS) Enzymatic Assay for human p21 Activated Kinase 4 (PAK4) (AID 2283189)
# Sequence of human p21 Activated Kinase 4 (PAK4), PAK4 (gene 10298) (O96013 whole entry, looked up): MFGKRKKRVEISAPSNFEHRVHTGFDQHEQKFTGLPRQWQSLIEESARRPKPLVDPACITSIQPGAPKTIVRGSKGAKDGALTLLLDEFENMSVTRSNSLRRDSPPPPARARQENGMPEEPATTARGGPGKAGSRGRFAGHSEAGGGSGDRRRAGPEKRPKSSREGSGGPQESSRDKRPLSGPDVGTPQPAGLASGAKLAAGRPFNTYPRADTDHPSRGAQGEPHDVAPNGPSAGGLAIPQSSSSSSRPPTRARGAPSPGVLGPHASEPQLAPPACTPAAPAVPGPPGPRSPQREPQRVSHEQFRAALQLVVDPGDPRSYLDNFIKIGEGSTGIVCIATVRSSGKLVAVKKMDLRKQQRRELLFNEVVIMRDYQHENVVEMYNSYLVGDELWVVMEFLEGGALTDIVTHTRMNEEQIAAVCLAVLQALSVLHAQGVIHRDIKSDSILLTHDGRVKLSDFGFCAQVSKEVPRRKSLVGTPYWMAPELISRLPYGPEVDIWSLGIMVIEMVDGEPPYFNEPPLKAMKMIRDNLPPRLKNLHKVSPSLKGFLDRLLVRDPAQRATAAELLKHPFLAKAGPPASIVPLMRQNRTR
# In short: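 Cell-free recombinant human PAK4 activity assay; fluorescent substrate and product separated by electrophoretic mobility shift, read 1 h after dosing. Initially tested in duplicate at 25 uM, relative to DMSO baseline.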
# Sequence of human Janus Kinase 2 (Jak2), JAK2 (gene 3717) (O60674 whole entry, looked up): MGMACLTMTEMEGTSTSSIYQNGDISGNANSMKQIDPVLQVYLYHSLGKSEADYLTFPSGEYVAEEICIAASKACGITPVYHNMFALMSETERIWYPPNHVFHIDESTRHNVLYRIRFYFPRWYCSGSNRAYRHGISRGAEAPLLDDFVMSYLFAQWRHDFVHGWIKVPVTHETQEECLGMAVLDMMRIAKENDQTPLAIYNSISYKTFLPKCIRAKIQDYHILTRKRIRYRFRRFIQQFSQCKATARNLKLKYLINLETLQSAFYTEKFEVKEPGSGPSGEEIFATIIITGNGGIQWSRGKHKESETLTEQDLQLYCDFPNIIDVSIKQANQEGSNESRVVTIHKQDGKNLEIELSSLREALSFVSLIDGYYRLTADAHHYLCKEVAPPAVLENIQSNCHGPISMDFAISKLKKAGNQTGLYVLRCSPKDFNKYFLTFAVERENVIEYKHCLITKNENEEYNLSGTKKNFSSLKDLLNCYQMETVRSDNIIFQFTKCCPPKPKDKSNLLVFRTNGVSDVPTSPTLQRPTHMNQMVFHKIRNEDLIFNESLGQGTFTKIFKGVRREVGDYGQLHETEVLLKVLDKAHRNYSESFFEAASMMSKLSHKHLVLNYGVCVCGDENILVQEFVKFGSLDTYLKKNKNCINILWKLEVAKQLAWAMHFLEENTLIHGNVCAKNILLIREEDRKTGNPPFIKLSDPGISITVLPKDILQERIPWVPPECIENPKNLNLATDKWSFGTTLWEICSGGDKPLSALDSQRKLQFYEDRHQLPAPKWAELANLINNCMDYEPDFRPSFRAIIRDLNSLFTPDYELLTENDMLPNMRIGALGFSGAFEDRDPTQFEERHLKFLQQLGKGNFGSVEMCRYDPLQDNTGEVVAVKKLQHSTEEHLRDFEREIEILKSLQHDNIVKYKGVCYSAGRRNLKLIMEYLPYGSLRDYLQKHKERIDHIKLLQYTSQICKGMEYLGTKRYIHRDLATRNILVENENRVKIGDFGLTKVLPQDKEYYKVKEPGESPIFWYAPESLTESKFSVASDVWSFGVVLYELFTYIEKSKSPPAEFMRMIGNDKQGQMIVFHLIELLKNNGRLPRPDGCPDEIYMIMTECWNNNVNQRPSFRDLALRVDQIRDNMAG
smiles,measurement,setting,value
Cn1sc(Cl)cc1=O,outcome,[1],inactive
CC(C)(C)c1cc(O)ccc1O,outcome,[2],inactive
COc1cc(-c2ccc(N)c(OC)c2)ccc1N,AC50,[3],17.9 µM (active)
same,AC50,[4],7.86 µM (active)
O=C(O)C(F)(F)C(F)(F)C(F)(F)C(F)(F)C(F)(F)C(F)(F)C(F)(F)C(F)(F)C(F)(F)C(F)(F)F,AC50,[3],23.3 µM (active)
same,AC50,[4],21.9 µM (active)
same,AC50,[5],10.3 µM (active)
O=C1C2(Cl)C3(Cl)C4(Cl)C(Cl)(Cl)C5(Cl)C3(Cl)C1(Cl)C5(Cl)C24Cl (stereo not given),AC50,[6],5.85 µM (active)
CC(C)(OO)c1ccccc1,outcome,[7],inactive
C[C@]12CCC(=O)C[C@@H]1CC[C@@H]1[C@@H]2CC[C@]2(C)[C@@H](O)CC[C@@H]12,outcome,[7],inactive

# Source: PubChem BioAssay (EPA / NIEHS)
